# In PubChem BioAssay (NCI):
# Compounds without any hit were thinned out: in the full panel of roughly 79,000, 15% have a hit. Active and inactive are the calls of the source. Cut-off read from the data, not from the text of the source: active = growth inhibition above about 70%; inactive = the rest.
# Test: NCI Yeast Anticancer Drug Screen. Data for the rad52 strain (AID 147);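 note: 0% = growth of vehicle-treated control cultures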
# Settings: S. cerevisiae rad52 mutant growth inhibition; at 100.0 µM; active compounds read high
# Method in brief: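 Growth of repair-deficient yeast cells was compared between compound-treated and vehicle-treated cultures to give percent inhibition.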
row,SMILES,growth inhibition
1,O=CC=C(c1ccccc1)c1ccccc1,95% (active)
2,FC(F)(F)c1nc2nc(Cl)c(Cl)nc2n1CCCN1CCOCC1,32% (inactive)
3,BrCC[P+](c1ccccc1)(c1ccccc1)c1ccccc1,96% (active)
4,N#CSc1ccc(S(N)(=O)=O)cc1,64% (inactive)
5,O=[N+]([O-])c1ccc2nc3ccccc3cc2c1,96% (active)
6,O=C(NC(Nc1ccc(F)c(Cl)c1)(C(F)(F)F)C(F)(F)F)C(C(F)(F)F)C(F)(F)F,97% (active)
7,O=C(/C=C\c1ccc(Cl)cc1Cl)c1cccs1,16% (inactive)
8,O=C(NCCCCNCCCNC(=O)c1cc(-c2ccccc2)nc2ccccc12)c1cc(-c2ccccc2)nc2ccccc12,92% (active)
9,NC(=NCc1ccccc1)N/N=C\c1ccnc2ccccc12,32% (inactive)
10,CCCCN(CCCC)CCSc1ccc(Cl)cc1,95% (active)
11,COc1cc(C2C3=C(COC3=O)Oc3cc4c(cc32)OCO4)ccc1O (stereo not drawn),72% (active)
12,C#CCCCc1ccccc1,66% (inactive)
13,CCc1ccc(NS(=O)(=O)c2ccccc2)c([N+](=O)[O-])c1,76% (active)
14,COc1ccc(C2c3cc4c(cc3OC(C)(O)C2C)OCO4)c(OC)c1 (stereo not drawn),96% (active)
15,COC(=O)c1ccc(CCC2=CC(=O)C(Br)=CC2=O)cc1,72% (active)
16,NNC(=O)CCc1ccc2ccc3ccccc3c2c1,52% (inactive)
17,Cn1c2ccccc2c(=O)c2cc(NC(=O)CCCCC(=O)Nc3ccc4c(c3)c(=O)c3ccccc3n4C)ccc21,87% (active)
18,CC(CC(C)(C)[N+](C)(C)C)[N+](C)(C)C (stereo not drawn),14% (inactive)
19,CC1CCN(CCC(=O)c2ccc(Cl)cc2)CC1,53% (inactive)
20,CCCCCCCCCCCCCCC(C(=O)[O-])[n+]1ccccc1 (stereo not drawn),91% (active)

row,SMILES,growth inhibition
1,CNC1C(OC2C(OC3C(O)C(O)C(N=C(N)N)C(O)C3N=C(N)N)OC(C)C2(O)CO)OC(CO)C(O)C1O (stereo not drawn),-7% (inactive)
2,O=C(O)c1ccccc1-c1ccccc1C(=O)Nc1ccc2c(c1)Cc1ccccc1-2,90% (active)
3,O=[N+]([O-])c1cccc2nc3ccccc3c(NCCCN3CCOCC3)c12,98% (active)
4,C=CC(C)(O)CCC1C(=C)C(O)CC2C(C)(C)CCCC12C (stereo not drawn),72% (active)
5,CN1c2ccc(Cl)cc2C(=O)NC1c1ccc([N+](=O)[O-])s1 (stereo not drawn),97% (active)
6,[O-][n+]1c2ccc(O)cc2nc2ccc(Br)cc21,85% (active)
7,O=C1c2ccccc2-c2nc3ccccc3nc21,91% (active)
8,CCCCN1C(=O)N(c2ccc(OCC)cc2)C2N(CCCC)C1C(C)(C)C2(C)C (stereo not drawn),86% (active)
9,CO[C@H]1C[C@](C)(O)Cc2cc3c(c(O)c21)C(=O)c1c(O)cc2c(c1C3=O)O[C@@H]1O[C@@]2(C)[C@H](O)[C@@H](N(C)C)[C@@H]1O,87% (active)
10,COc1cc2c(cc1[N+](=O)[O-])C(=O)C(Br)(Br)CCC2,94% (active)
11,O=C1OC(CCl)CN1/N=C/c1ccc([N+](=O)[O-])o1 (stereo not drawn),88% (active)
12,CN(C)CCOc1ccc2c(c1)C/C(=C/c1ncc([N+](=O)[O-])n1C)C2=O,90% (active)
13,CCCCCCCCCCCCCCCCCCN(C)CC(COP(=O)([O-])OCC[N+](C)(C)C)OC (stereo not drawn),98% (active)
14,CC(C)c1ccccc1NC(=O)/C(Cl)=C(\Cl)C(=O)O,99% (active)
15,O=[N+]([O-])C(=C(Sc1ccccc1)Sc1ccccc1)C(Cl)=C(Cl)Cl,59% (inactive)
16,C(=C\c1ccccc1)/COc1ccccc1C(N1CCOCC1)n1nc2ccccc2n1 (stereo not drawn),97% (active)
17,O=C1C(Nc2ccccc2)=C(Oc2ccccc2)C(=O)c2ccccc21,32% (inactive)
18,CCN(CC)CCN1C(=O)c2cccc3cc(OC)cc(c23)C1=O,93% (active)
19,CN(C)Cc1cc(N=Nc2ccc(Cl)cc2)cc(CN(C)C)c1O,58% (inactive)

# Test: NCI Yeast Anticancer Drug Screen. Data for the wt1 strain (AID 149);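 note: 0% = growth of vehicle-treated wt1 cultures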
# Settings: S. cerevisiae wt1 strain (SPY 50644) growth inhibition; at 1.2 µM; active compounds read high
# Method in brief: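 Compounds are added to wt1 yeast cultures. Growth is then measured. Inhibition is expressed relative to vehicle-treated controls.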
row,SMILES,growth inhibition
1,O=CC=C(c1ccccc1)c1ccccc1,-3% (inactive)
2,FC(F)(F)c1nc2nc(Cl)c(Cl)nc2n1CCCN1CCOCC1,0% (inactive)
3,BrCC[P+](c1ccccc1)(c1ccccc1)c1ccccc1,-60% (inactive)
4,N#CSc1ccc(S(N)(=O)=O)cc1,-43% (inactive)
5,O=[N+]([O-])c1ccc2nc3ccccc3cc2c1,-5% (inactive)
6,O=C(NC(Nc1ccc(F)c(Cl)c1)(C(F)(F)F)C(F)(F)F)C(C(F)(F)F)C(F)(F)F,8% (inactive)
7,O=C(/C=C\c1ccc(Cl)cc1Cl)c1cccs1,-2% (inactive)
8,O=C(NCCCCNCCCNC(=O)c1cc(-c2ccccc2)nc2ccccc12)c1cc(-c2ccccc2)nc2ccccc12,6% (inactive)
9,NC(=NCc1ccccc1)N/N=C\c1ccnc2ccccc12,-1% (inactive)
10,CCCCN(CCCC)CCSc1ccc(Cl)cc1,-1% (inactive)
11,COc1cc(C2C3=C(COC3=O)Oc3cc4c(cc32)OCO4)ccc1O (stereo not drawn),-2% (inactive)
12,C#CCCCc1ccccc1,-29% (inactive)
13,CCc1ccc(NS(=O)(=O)c2ccccc2)c([N+](=O)[O-])c1,1% (inactive)
14,COc1ccc(C2c3cc4c(cc3OC(C)(O)C2C)OCO4)c(OC)c1 (stereo not drawn),-1% (inactive)
15,COC(=O)c1ccc(CCC2=CC(=O)C(Br)=CC2=O)cc1,4% (inactive)
16,NNC(=O)CCc1ccc2ccc3ccccc3c2c1,1% (inactive)
17,Cn1c2ccccc2c(=O)c2cc(NC(=O)CCCCC(=O)Nc3ccc4c(c3)c(=O)c3ccccc3n4C)ccc21,4% (inactive)
18,CC(CC(C)(C)[N+](C)(C)C)[N+](C)(C)C (stereo not drawn),3% (inactive)
19,CC1CCN(CCC(=O)c2ccc(Cl)cc2)CC1,-1% (inactive)
20,CCCCCCCCCCCCCCC(C(=O)[O-])[n+]1ccccc1 (stereo not drawn),-1% (inactive)

row,SMILES,growth inhibition
1,CNC1C(OC2C(OC3C(O)C(O)C(N=C(N)N)C(O)C3N=C(N)N)OC(C)C2(O)CO)OC(CO)C(O)C1O (stereo not drawn),4% (inactive)
2,O=C(O)c1ccccc1-c1ccccc1C(=O)Nc1ccc2c(c1)Cc1ccccc1-2,5% (inactive)
3,O=[N+]([O-])c1cccc2nc3ccccc3c(NCCCN3CCOCC3)c12,-8% (inactive)
4,C=CC(C)(O)CCC1C(=C)C(O)CC2C(C)(C)CCCC12C (stereo not drawn),-26% (inactive)
5,CN1c2ccc(Cl)cc2C(=O)NC1c1ccc([N+](=O)[O-])s1 (stereo not drawn),5% (inactive)
6,[O-][n+]1c2ccc(O)cc2nc2ccc(Br)cc21,1% (inactive)
7,O=C1c2ccccc2-c2nc3ccccc3nc21,-20% (inactive)
8,CCCCN1C(=O)N(c2ccc(OCC)cc2)C2N(CCCC)C1C(C)(C)C2(C)C (stereo not drawn),-3% (inactive)
9,CO[C@H]1C[C@](C)(O)Cc2cc3c(c(O)c21)C(=O)c1c(O)cc2c(c1C3=O)O[C@@H]1O[C@@]2(C)[C@H](O)[C@@H](N(C)C)[C@@H]1O,-38% (inactive)
10,COc1cc2c(cc1[N+](=O)[O-])C(=O)C(Br)(Br)CCC2,38% (inactive)
11,O=C1OC(CCl)CN1/N=C/c1ccc([N+](=O)[O-])o1 (stereo not drawn),-2% (inactive)
12,CN(C)CCOc1ccc2c(c1)C/C(=C/c1ncc([N+](=O)[O-])n1C)C2=O,28% (inactive)
13,CCCCCCCCCCCCCCCCCCN(C)CC(COP(=O)([O-])OCC[N+](C)(C)C)OC (stereo not drawn),0% (inactive)
14,CC(C)c1ccccc1NC(=O)/C(Cl)=C(\Cl)C(=O)O,-1% (inactive)
15,O=[N+]([O-])C(=C(Sc1ccccc1)Sc1ccccc1)C(Cl)=C(Cl)Cl,3% (inactive)
16,C(=C\c1ccccc1)/COc1ccccc1C(N1CCOCC1)n1nc2ccccc2n1 (stereo not drawn),32% (inactive)
17,O=C1C(Nc2ccccc2)=C(Oc2ccccc2)C(=O)c2ccccc21,3% (inactive)
18,CCN(CC)CCN1C(=O)c2cccc3cc(OC)cc(c23)C1=O,-5% (inactive)
19,CN(C)Cc1cc(N=Nc2ccc(Cl)cc2)cc(CN(C)C)c1O,5% (inactive)
